# RECQ1 inh – qHTS Assay for Inhibitors of RecQ-Like Dna Helicase 1 (RECQ1) | ATP-dependent DNA helicase Q1 (Homo sapiens), P46063 | Potency, µM (series often up to 57.3 µM), without a hit: at the top dose activity, negative = inhibition, usual class: inhibitors | 0.54% of 240,000 active | AID 2549, 2010 | RECQ1 DNA unwinding, red fluorescence kinetic read;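 further: potency means the concentration at half of the fitted maximal effect; plate controls were vehicle for no effect and no enzyme for full effect; nearly all actives have a fitted effect of over 30% in size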
#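 RECQ1T1 50 nM; forked duplex (20 bp + 30-nt ss tails) 200 nM, ATP 2 mM final; pH 8.0, 2 mM MgCl2, 2.5 ug/ml poly(dI-dC); 15 min compound preincubation; discontinuous kinetic read over 2 h at RT.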
# PI5P4K alpha inh – qHTS for Inhibitors of phosphatidylinositol 5-phosphate 4-kinase (PI5P4K). max response, %. PI5P4Kalpha enzyme, ADP-Glo luminescence, 60 min; stronger effect = lower value. AID 652105, 2013. 1.2% of 330,000 active. Phosphatidylinositol 5-phosphate 4-kinase type-2 alpha (Homo sapiens), P48426; active means max response of -50% or lower; inconclusive means between -30% and -50%; inactive means -30% or higher; further: value at the top dose of about 77 µM
#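 Compounds were pin-transferred onto PI5P4Kalpha and substrate in HEPES pH 7.4 buffer with EGTA, CHAPS and 5% DMSO. ATP (5 microM final) started the reaction, which ran 60 minutes at room temperature before ADP-Glo detection.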
# WRN inhibitor – qHTS for Inhibitors of WRN Helicase; WRN helicase unwinding, fluorescent forked duplex, kinetic; Potency, µM (titrated, usually from 114 µM), for the others: at the top dose activity change, negative = inhibition, hits mostly inhibitors; 0.46% of 360,000 active; further: potency means the concentration at half of the fitted maximal effect; nearly all actives have a fitted effect of over 55% in size
#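 Primary qHTS, 1536-well format. 20 nM WRN + compound, 15 min RT; start with 100 nM forked fluorophore/quencher duplex, 2 mM ATP (final); kinetic read ex 525/em 598 nm.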
# BLM inh – qHTS Assay for Inhibitors of Bloom's syndrome helicase (BLM). RecQ-like DNA helicase BLM (Homo sapiens), P54132. recombinant BLM DNA unwinding, fluorescence dequenching. Potency, µM (highest dose often 56.1 µM), for inactives: at the highest dose activity change, negative = inhibition, hits mostly inhibitors. 0.2% of 350,000 active. AID 2528, 2010;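 further: potency means the concentration at half of the fitted maximal effect; plate controls were vehicle for no effect and no enzyme for full effect; nearly all actives have a fitted effect of over 35% in size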
# Target sequence (P54132 whole entry, looked up): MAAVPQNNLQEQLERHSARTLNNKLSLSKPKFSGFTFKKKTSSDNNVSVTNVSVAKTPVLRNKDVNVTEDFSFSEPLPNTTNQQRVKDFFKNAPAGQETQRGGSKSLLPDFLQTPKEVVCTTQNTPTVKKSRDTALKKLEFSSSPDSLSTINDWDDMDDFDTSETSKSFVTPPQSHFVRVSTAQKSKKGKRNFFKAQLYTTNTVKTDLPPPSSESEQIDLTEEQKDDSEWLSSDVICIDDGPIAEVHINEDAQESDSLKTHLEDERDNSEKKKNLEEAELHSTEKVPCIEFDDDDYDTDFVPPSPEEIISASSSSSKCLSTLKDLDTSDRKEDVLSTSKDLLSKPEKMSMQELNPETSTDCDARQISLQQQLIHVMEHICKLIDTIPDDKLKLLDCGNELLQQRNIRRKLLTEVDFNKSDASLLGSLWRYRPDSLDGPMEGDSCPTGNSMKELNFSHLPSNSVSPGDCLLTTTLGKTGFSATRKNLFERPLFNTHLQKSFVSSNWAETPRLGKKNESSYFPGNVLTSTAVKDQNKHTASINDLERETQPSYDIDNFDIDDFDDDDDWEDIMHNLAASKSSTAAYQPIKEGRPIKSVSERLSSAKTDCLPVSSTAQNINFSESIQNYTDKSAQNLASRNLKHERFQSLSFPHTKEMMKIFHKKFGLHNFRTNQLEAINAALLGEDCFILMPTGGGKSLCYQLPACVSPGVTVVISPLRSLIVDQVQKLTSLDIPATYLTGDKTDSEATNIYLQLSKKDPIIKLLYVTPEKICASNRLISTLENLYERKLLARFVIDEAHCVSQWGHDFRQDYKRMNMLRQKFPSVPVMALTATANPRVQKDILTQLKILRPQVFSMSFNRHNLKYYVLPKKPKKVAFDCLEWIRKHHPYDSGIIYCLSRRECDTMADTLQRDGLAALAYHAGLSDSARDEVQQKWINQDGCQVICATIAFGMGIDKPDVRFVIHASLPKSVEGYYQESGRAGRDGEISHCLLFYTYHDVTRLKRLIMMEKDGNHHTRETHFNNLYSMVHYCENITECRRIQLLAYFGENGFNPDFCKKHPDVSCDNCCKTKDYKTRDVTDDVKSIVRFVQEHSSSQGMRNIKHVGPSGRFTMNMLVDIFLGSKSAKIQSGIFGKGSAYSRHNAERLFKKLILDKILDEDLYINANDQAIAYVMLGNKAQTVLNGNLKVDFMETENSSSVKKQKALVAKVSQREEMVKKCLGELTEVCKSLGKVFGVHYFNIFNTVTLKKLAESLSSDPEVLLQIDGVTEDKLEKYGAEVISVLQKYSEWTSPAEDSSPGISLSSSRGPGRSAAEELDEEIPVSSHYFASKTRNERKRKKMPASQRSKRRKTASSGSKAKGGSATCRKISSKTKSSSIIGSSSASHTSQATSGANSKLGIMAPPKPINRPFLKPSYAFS
# FEN1 inh – qHTS Assay for the Inhibitors of Human Flap endonuclease 1 (FEN1) | Recombinant FEN1 flap cleavage, fluorescence, 15 min | Potency, µM (doses to about 114 µM), without a hit: at the top dose activity change, negative = inhibition, hits mostly inhibitors | 0.35% of 390,000 active; further: potency means the concentration at half of the fitted maximal effect; nearly all actives have a fitted effect of over 65% in size
#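 Read-out was taken twice, immediately and after 15 min, following addition of 50 nM substrate to 10 nM FEN1 that had sat with test compound for 15 min at room temperature. Curves came from a four-parameter Hill model.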
# APE1 inh – qHTS Assay for Inhibitors of the Human Apurinic/apyrimidinic Endonuclease 1 (APE1); DNA repair nuclease/redox regulator APEX1 (Homo sapiens), P27695; recombinant APE1, TAMRA/BHQ-2 abasic DNA cleavage fluorescence; Potency, µM (doses to about 65.8 µM), without a hit: at the highest dose activity change, negative = inhibition, usual class: inhibitors; 0.35% of 350,000 active; AID 2517, 2012;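 further: potency means the concentration at half of the fitted maximal effect; plate controls were vehicle for no effect and reference inhibitor for full effect; nearly all actives have a fitted effect of over 55% in size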
#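 Quantitative HTS: incision of a TAMRA/BHQ-2 double-stranded substrate bearing a tetrahydrofuran abasic site by 0.75 nM APE1 raises fluorescence. Substrate 50 nM final, added after 15 min compound preincubation at room temperature; progress as third-minus-first kinetic read difference.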
# An asterisk follows results filed as active; i = inactive; u = inconclusive; x = not tested or not shown; [ ] = remark or other dose. Shown are actives, neighbours in structure and some others; about 1.5% of the full set was active somewhere. Unless noted, the call rests on the fitted dose curve; in most records, active means well fitted curve in the direction sought with a large enough effect; inconclusive means small, poorly fitted or top-dose-only effect, or another doubt; inactive means no such curve, though single readings can be large; an effect the other way counts as inactive or inconclusive. Unless noted, on the % scale 0 is the no-effect control and ±100 the full control effect.
SMILES,RECQ1 inh,PI5P4K alpha inh,WRN inhibitor,BLM inh,FEN1 inh,APE1 inh
NS(=O)(=O)c1ccc(CCNC(=O)CSc2ccsc2[N+](=O)[O-])cc1,-4%,-67*,-8%[11.6 µM],-5%,0%,-1%
NS(=O)(=O)c1ccc(N/N=C2/CCCCC2C2CCCCC2)c([N+](=O)[O-])c1 (configuration not stated),2µM*,1,-32%,-16%,-3%,-5%
Cc1cnc(C(=O)OCC(=O)c2csc(N3CCCCC3)n2)cn1,-7%,-60*,u,u,-6%,-3%
C=CCN(C(=O)Cc1cccs1)c1nc(-c2ccc(S(C)(=O)=O)cc2)cs1,x,-63*,0%[11.6 µM],-11%,-4%,17%
O=c1c(-c2ccccc2)coc2cc(O)cc(O)c12,-13%,x,x,22µM*,x,u
CCOC(=O)CS(=O)(=O)c1nc(-c2ccc(F)cc2)cc(C(F)(F)F)n1,-8%,-11,50µM*,-3%,4%,-7%
Cc1ccc(S(=O)(=O)NCCc2nnc3ccc(SCc4ccccc4F)nn23)cc1,x,x,x,0%,-5%,x
O=C(c1ccc2nc(-c3ccco3)c(-c3ccco3)nc2c1)N1CCN(c2ccccc2)CC1,-7%,x,-22%,-16%,-4%,-10%
COc1ccc(C)cc1Nc1ncnc2c1c(-c1ccccc1)cn2-c1ccc(C)cc1,x,x,x,-3%,1%,x
Cc1ccc(SCC(=O)Nc2ccc(-c3nnc(-c4ccco4)o3)cc2)cc1,-11%,-4,-28%,-14%,-12%,-6%
Oc1ccc(Br)cc1/C=N/n1c(-c2ccccc2)n[nH]c1=S,x,-7,-8%,-5%,-7%,-7%
COc1ccccc1OCC(=O)Nc1ccc(C(=O)Nc2ccccc2C(=O)O)cc1,x,u,-3%,x,x,x
Cc1cc(C)cc(N2CC(O)=C(c3nc4ccccc4c(=O)[nH]3)C2=N)c1,-1%,8,50µM*,-4%,u,6%
Cc1ccc(/C=N/Nc2ccnc3cc(Cl)ccc23)c(C)c1,-11%,-82*,-14%,-14%,u,3%
N#C/C(=C\c1ccccc1Br)C(=O)NC1CC1,x,1,10%,-8%,14%,5%
O=C1N=c2ccccc2=C1c1sc(=O)[nH]c1O,i,-87*,-8%,-2%,-2%,9%
Cc1ccc(-c2cc(C(=O)N3CCN(c4ncccn4)CC3)c3cc(Br)ccc3n2)o1,23%,-73*,u,-11%,4%,-6%
CC(=O)c1cccc(N2Cc3ccccc3C2=NC(=O)CCl)c1,i,-70*,-19%,-12%,-10%,2%
COc1cc(/C=N/n2c(C3CCCCC3)n[nH]c2=S)cc(Br)c1O,x,-62*,-1%,-2%,5%,3%
COc1ccc(OC)c(-c2c3c([nH]c(=S)c2C#N)CCCC3)c1,i,-58*,-6%,-2%,5%,-3%
COc1cc(/C=C2\SC(=O)N(Cc3ccc(Cl)cc3)C2=O)cc([N+](=O)[O-])c1O,i,-81*,-6%[11.6 µM],-6%,u,1%
O=C1c2ccccc2C(=O)c2[nH]c(=O)[nH]c21,x,-69*,-15%[11.6 µM],-27%,u,-18%
O=C(NCCC1=CCCCC1)c1ccc2c(c1)N(Cc1ccccc1)C(=O)c1ccccc1S2(=O)=O,x,x,x,-11%,-13%,x
O=S1(=O)c2ccccc2N(Cc2ccccc2Cl)c2ccccc21,x,x,x,-6%,9%,x
CC(C)(C)c1ccc(-c2nc(SCC(=O)Nc3ccc(Cl)cc3)[nH]c(=O)c2C#N)cc1,x,x,x,u,20µM*,x
SMILES,RECQ1 inh,PI5P4K alpha inh,WRN inhibitor,BLM inh,FEN1 inh,APE1 inh
Cc1ccc(NC(=O)c2cc(CN3CCOCC3)on2)cc1Cl,x,x,x,1%,3%,x
C/C=C(\C)C(=O)C[Si](C)(C)c1ccccc1,i,x,x,3%,x,9%
CO[C@H]1C[C@H](O[C@H]2[C@H](C)[C@@H](O[C@@H]3O[C@H](C)C[C@H](N(C)C)[C@H]3OC(C)=O)[C@@H](C)C[C@]3(CO3)C(=O)[C@H](C)[C@@H](OC(C)=O)[C@@H](C)[C@@H](C)OC(=O)[C@@H]2C)O[C@@H](C)[C@@H]1OC(C)=O,x,x,x,x,x,2%[21 µM]
CN(Cc1ccccc1F)Cc1cc(=O)oc2cc(O)c(Cl)cc12,x,-63*,-10%,-4%,-5%,20%
O=C(O)c1cc(NCc2cc(O)ccc2O)ccc1O,10%,x,x,x,8.9µM*,-5%
C#CCOCCOCCOCCNc1nc(N2CCN(C(=O)CCCCCCCCCCNC(=O)[C@H]([C@@H](C)CC)n3cc(CCCCN=C(N)N)nn3)CC2)nc(N2CCN(C(=O)CCCCCCCCCCNC(=O)[C@@H]([C@H](C)O)n3cc(C)nn3)CC2)n1,x,-84*,56µM*,x,25µM*,u
O=C([O-])[C@@H]1[O][Sb+]([O][Sb+]2[O][C@H]([C@H](O)CO)[C@H](O)[C@H](C(=O)[O-])[O]2)[O][C@H]([C@H](O)CO)[C@@H]1O,-13%,x,x,-9%,x,-3%
Cc1cc(C)c2nc(N3C(=O)C(O)=C(C(=O)c4ccco4)C3c3cccc(O)c3)sc2c1 (configuration not stated),x,-60*,-6%,x,-31%,-17%
C=CCn1c(SCC(=O)N2CCOCC2)nc2scc(-c3ccco3)c2c1=O,-28%,x,56µM*,18µM*,u,-15%
CCCCNc1c2c3c(cccc3n(C)c1=O)C(=O)c1ccccc1-2,32µM*,x,u,-13%,u,-3%
Cc1ccc(Cc2cnc(NC(=O)c3ccco3)s2)cc1,-24%,x,-12%,-9%,-2%,-2%
C/C=C\C=C/C(=O)Nc1cccc(C2=NOC3(C2)C[C@@H](C(N)=O)N(C(=O)c2ccccc2)C3)c1 (some centres not stated),-4%,x,x,-2%,x,0%
O=C(CSc1nc2ccsc2c(=O)n1CC1CCC(C(=O)O)CC1)c1ccc(F)cc1 (configuration not stated),-5%,-2,-10%,-7%,-17%,-4%
Cc1ccc(NC(=O)Nc2cn(C)c(=O)c3ccccc23)c(Cl)c1,x,x,x,-13%,15%,x
CCN(CC)CCN(C(=O)c1ccco1)c1nc2ccc(F)cc2s1,x,x,x,1%,7%,x
Nc1ccc2c(c1)C(=O)N(c1cccc3ccccc13)C2=O,x,-6,-1%,-11%,-4%,8%

# Screens: PubChem, National Center for Advancing Translational Sciences (NCATS)
